This is a sample that favours compounds with a hit; in the whole collection about 3.4% have one here.
FBW7 act: FBW7 E3 ligase activators, primary screen, biochemical, AlphaScreen, human. AlphaScreen FBW7–phospho-cyclin E peptide binding, activator screen. F-box/WD repeat-containing protein 7 (Homo sapiens), Q969H0. normalized activity (activation), % at 26.1 µM. hit rate 0.13% among 650,000; in the data active = normalized activity above about 1.9%;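 note: purified mutant Fbw7 with reduced substrate affinity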
GPR151 activ: activators of human GPR151, primary screen, cell-based, PathHunter beta-arrestin, luminescence | activation, % at 11.2 µM | G-protein coupled receptor 151 (Homo sapiens), Q8TDV0 | hit rate 1% among 650,000 | PathHunter beta-arrestin GPR151 cells; in the data active = activation above about 4.9%
MITF primary: MITF inhibitors, primary screen, biochemical, AlphaScreen, human | Microphthalmia-associated transcription factor (Homo sapiens), O75030 | inhibition, % at 2.6 µM | hit rate 0.91% among 650,000 | AlphaScreen MITF homodimerization, bead proximity signal; in the data active = inhibition above about 50%
Target sequence (O75030 whole entry, looked up): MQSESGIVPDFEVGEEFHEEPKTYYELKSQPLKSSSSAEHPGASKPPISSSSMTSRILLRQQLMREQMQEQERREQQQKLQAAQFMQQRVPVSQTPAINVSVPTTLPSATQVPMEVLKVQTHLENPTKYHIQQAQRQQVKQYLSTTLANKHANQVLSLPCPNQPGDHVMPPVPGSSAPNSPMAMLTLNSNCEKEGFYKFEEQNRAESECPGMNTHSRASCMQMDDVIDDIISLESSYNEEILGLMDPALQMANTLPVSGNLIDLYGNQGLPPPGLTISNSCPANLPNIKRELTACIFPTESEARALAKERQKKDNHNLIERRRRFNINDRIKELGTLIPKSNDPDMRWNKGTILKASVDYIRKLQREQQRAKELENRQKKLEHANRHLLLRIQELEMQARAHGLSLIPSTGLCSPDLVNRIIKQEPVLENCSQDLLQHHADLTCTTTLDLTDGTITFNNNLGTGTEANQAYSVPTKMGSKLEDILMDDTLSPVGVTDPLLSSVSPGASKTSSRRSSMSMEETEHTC
TEAD-YAP block: TEAD-YAP interaction inhibition, primary screen, TEAD-YAP interaction inhibitor project, luminescence, HEK-TIYL cells; TEAD-Gal4/YAP UAS-luciferase luminescence; inhibition, % at 9.12 µM; hit rate 1.4% among 640,000; in the data active = inhibition above about 32%
Each line names hits and unclear results; the compound was inactive in the other large screens.

CC(C)(O)C#Cc1ccccc1C(=O)NC(CC(=O)O)c1ccccc1 (stereo not drawn)	none
Oc1ccc(-c2cnn3ccc(NCc4cccnc4)nc23)cc1	TEAD-YAP block 35
COc1ccc(-n2c(/C=C/c3c(C)n(C)c4ccccc34)nc3ccc(I)cc3c2=O)cc1	none
Cc1cc2c(cc1C)CN(c1cccc(C(=O)O)c1)C2	TEAD-YAP block 34.3
CC[C@@]1(O)C(=O)OCc2c1cc1n(c2=O)Cc2cc3cc(O)ccc3nc2-1	TEAD-YAP block 84.0
CC1CN(c2ncn(-c3ccc(Nc4ncc5ccc(-c6cnn(C)c6)c(Cl)c5n4)cc3)n2)CC(C)O1 (stereo not drawn)	TEAD-YAP block 57
COc1ccc(CNC(=O)C2CC(c3ccccc3F)=NO2)cc1 (stereo not drawn)	none
CCCCN(CCCC)c1nc(N)ncc1[N+](=O)[O-]	TEAD-YAP block 34
CC(C)N(CCNc1nc(-c2ccccc2)nc2c1ncn2CCN1CCCC1=O)C(C)C	none
Cc1[nH]n(-c2ccccc2)c(=O)c1C(N)=NC(=O)c1ccccc1	none
CCCCCCCCCCCCC[N+](C)(C)Cc1ccccc1	TEAD-YAP block 38
CCCOc1ccc(C2NC(=O)NC(C)=C2C(=O)OC2CCCC2)cc1 (stereo not drawn)	TEAD-YAP block 56
Cc1cc(Br)c(S(=O)(=O)N2CCCCC2)cc1C	none
O=C(Cn1ncc2c(=O)oc3ccccc3c21)N1CCN(c2ccccc2)CC1	none
O=C(COc1ccc2ccccc2c1)NNC(=O)c1ccc(Cl)cc1	none
CC(C(=O)Nc1ccc(Cl)cn1)N1Cc2ccccc2C1=O (stereo not drawn)	TEAD-YAP block 84.6
COc1ccc(CNCc2ccccc2)cc1OC	none
COc1ccc(OC)c(/C=C(\NC(=O)c2ccccc2)C(=O)N/N=C/c2cccc(O)c2)c1	FBW7 act 2.5
C/C(=N\NC(=O)c1ccc(C(=O)N/N=C(\C)c2ccc(F)cc2)cc1)c1ccc(F)cc1	none
O=[N+]([O-])c1ccc(Cl)c(S(=O)(=O)NCc2cccnc2)c1	none
COCCOC(=O)C1=C(C)NC2=C(C(=O)CC(c3ccccc3)C2)C1c1ccccc1OCc1ccccc1 (stereo not drawn)	none
COc1ccc(-c2nc(Nc3cc(OC)c(OC)c(OC)c3)c3[nH]cnc3n2)cn1	TEAD-YAP block 57
NC(CCCc1ccccc1)c1ccc2c(c1)OCCO2 (stereo not drawn)	TEAD-YAP block 55
Cc1cccc(NC(=O)CN2CCC(c3nc4ccccc4[nH]3)CC2)c1	none
Cn1cc(-c2ccc3cnc(Nc4ccc(N5CCOCC5)cc4)nc3c2)cn1	TEAD-YAP block 60.4
COc1cc(C)c(S(=O)(=O)N2CCc3ccccc32)cc1C	TEAD-YAP block 50
Cn1cc(-c2nc(Nc3ccc(-n4cnc(N5CCC(O)CC5)n4)cc3)ncc2F)cn1	TEAD-YAP block 85
COC(=O)C12CC3C(C1C(C)=NN2C(C)=O)C3(C)C (stereo not drawn)	none
Cc1ccc2nc(-c3cc(N)ccc3O)oc2c1	none
O=C(Nc1ccc(O)cc1C(=O)O)c1cccc([N+](=O)[O-])c1	MITF primary 53.1
CCC(=O)NC(c1cccs1)c1ccc2ccccc2c1O (stereo not drawn)	none
COc1ccc(/C=C/C(=O)Nc2nc(CN3CCc4ccccc4C3)cs2)cc1OC	TEAD-YAP block 45.2
OCCC1CCCCN1c1ccnc2c(-c3ccc(Cl)cc3)cnn12 (stereo not drawn)	TEAD-YAP block 47.1
N[C@H](C(=O)O)[C@H](O)c1ccc(O)c(O)c1	MITF primary 54
O=C(N/N=C/C=C/c1ccc([N+](=O)[O-])o1)c1cccc(O)c1	none
C/C(=N\Nc1nc2ccccc2[nH]1)c1cccc(Cl)c1	none
CCN(Cc1ccncc1)C1CCN(c2ccc(CC(=O)NCc3ccccc3)cc2)CC1	TEAD-YAP block 41.2
COc1ccc(-n2cc(C(=O)NC3CCCCC3)c3ccccc3c2=O)cc1	none
COc1ccc(CC(=O)Nc2ccc(C)c(Cl)c2)cc1OC	none
CCOC(=O)C1=C(N)n2c(s/c(=C/c3cccs3)c2=O)=C(C(=O)OCC)C1c1cccs1 (stereo not drawn)	TEAD-YAP block 41
COc1ccc(/C=N/Nc2ncccc2[N+](=O)[O-])c(OC)c1	TEAD-YAP block 69
CC(C)(C)C(=O)NC1CCN(Cc2nnnn2Cc2ccco2)CC1	TEAD-YAP block 71
O=C(Cn1ncc2ccccc21)Nc1ccc(Br)cn1	TEAD-YAP block 38
COc1ccccc1NC(=O)CSc1nnc(-c2cccnc2)n1-c1ccccc1C	TEAD-YAP block 70
CSCCC(=O)N1CCC(C2(CCc3ccccc3)NC(=O)NC2=O)CC1 (stereo not drawn)	none
COC(=O)CCCCCNC(=O)COc1ccc(Cl)cc1Cl	TEAD-YAP block 69
CCOc1ccccc1NC(=O)CCc1nnc2ccc(N3CCCCC3)nn12	none
O=C(Nc1nc2c(ccc3ccccc32)s1)c1ccc(S(=O)(=O)N2CCCCC2)cc1	none
CCC[C@@H]1NC(=O)[C@H]2CN(Cc3cc(C)ccc3F)CCN2C1=O	none
Oc1ccc(-c2cnc3c(Nc4ccc5[nH]ccc5c4)nccn23)cc1	TEAD-YAP block 69
COC(=O)c1c(NC(=O)CCCOc2ccc(C(C)(C)C)cc2)sc2c1CCC2	none
CCCOc1ccc(N/C(N)=N/c2nc(C)cc(C)n2)cc1	TEAD-YAP block 35
Cc1cc(Nc2cc(Nc3ccccc3C(N)=O)ccn2)ccc1N1CCOCC1	TEAD-YAP block 34.3
O=C(COc1ccccc1)Nc1cc([N+](=O)[O-])ccc1O	TEAD-YAP block 56
CC(=O)NC(c1ccc2c(c1)OCO2)c1cc(Cl)c2cccnc2c1O (stereo not drawn)	TEAD-YAP block 71
O=C1N=C(N2CCN(c3ccccc3)CC2)S/C1=C/c1ccccc1O	none
Nc1ccc(-c2cnc3ccc(NCc4cccs4)nn23)cc1	none
O=C1c2ccccc2C(=O)N1OS(=O)(=O)c1ccc(Cl)c(Cl)c1	none
CCCCN1C(=O)c2cccc3c(N)ccc(c23)C1=O	none
CN1C(=O)C(O)(CC(=O)c2ccc3ccccc3c2)c2ccccc21 (stereo not drawn)	none
Cc1ccnc(NC(=O)c2ccc(N3CCCCS3(=O)=O)cc2)c1	TEAD-YAP block 88.1
CCC(C)C(=O)N1CCCC(c2nc(C)ncc2-c2cccc(C)c2)C1 (stereo not drawn)	none
COC(=O)c1sc(NC(=O)c2ccccc2Cl)c(C#N)c1C	none
c1ccc(-c2cnc(SCCN3CCOCC3)n2CC2CCCO2)cc1 (stereo not drawn)	MITF primary 57
O=C(O)COc1ccc(N2C(=O)c3ccccc3C2=O)cc1	none
Cc1cc2c(c(=O)[nH]1)C(=O)O/C2=C\c1cccnc1	none
CC1=CC(C)(C)Nc2ccc(OC(=O)c3ccccn3)cc21	none
COc1cccc(-c2nnc3n2N=C(c2cc4ccccc4oc2=O)CS3)c1	none
CCn1nnc2c(NCc3ccc4[nH]c(C)cc4c3)ncnc21	TEAD-YAP block 65
CCCCC(=O)Nc1cc(C)c(Cl)cc1OC	none
CCOC(=O)CN1c2ccccc2NC1C(C#N)c1ccc(OC)cc1 (stereo not drawn)	TEAD-YAP block 36.5
Cc1ccc(COc2ccccc2/C=C2/C(=O)ON=C2c2ccccc2)cc1	MITF primary 54.1
Cc1ccc(C2=NC(c3ccccc3Cl)NC(c3cc(Br)ccc3O)C2)cc1 (stereo not drawn)	none
CN(C(=O)CSc1nnc(NC2CCCCC2)s1)C1CCCCC1	none
